According to the supplement of paper PMC12350171:
Counter-ions that a name gives are not always drawn.

System: Haemophilus parainfluenzae
Test: growth AUC normalised to DMSO control (fraction of control); higher = less growth inhibition, active = hit call of the paper
Conditions: 20 µM;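 active = AUC significantly below DMSO controls by Student t-fit with adjusted P under 0.01; inactive = not significantly reduced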
Summary of the method: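 Hemin and NAD were added to the medium for Haemophilus parainfluenzae. All pathogens, after two anaerobic passages, were inoculated at a starting OD578 of 0.01 into pre-reduced mGAM plates with 20 μM compound and 1% DMSO under breathable seals, and OD578 was read hourly for 24 h in three biological replicates. AUC of each growth curve was obtained with the trapezoidal rule up to the exponential-to-stationary transition and normalised to DMSO controls from the same plate.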

Compound	growth AUC normalised to DMSO control
NC[C@H]1CC[C@H](C(=O)O)CC1 [Tranexamic acid]	1.04 (inactive)
CO[C@H]1/C=C/O[C@@]2(C)Oc3c(C)c(O)c4c(O)c(c(/C=N/N5CCN(C6CCCC6)CC5)c(O)c4c3C2=O)NC(=O)/C(C)=C\C=C\[C@H](C)[C@H](O)[C@@H](C)[C@@H](O)[C@@H](C)[C@H](OC(C)=O)[C@@H]1C [Rifapentine]	0.0302 (active)
COc1ccccc1Oc1c(NS(=O)(=O)c2ccc(C(C)(C)C)cc2)nc(-c2ncccn2)nc1OCCO [Bosentan]	0.966 (inactive)
CCOC(=O)[C@H](CCc1ccccc1)N[C@@H](C)C(=O)N1Cc2ccccc2C[C@H]1C(=O)O [Quinapril hydrochloride]	0.952 (inactive)
COc1ccc2cc([C@H](C)C(=O)O)ccc2c1 [(S)-Naproxen]	1 (inactive)
CC(=O)OCC(=O)[C@@]1(O)[C@H](C)C[C@H]2[C@@H]3CCC4=CC(=O)C=C[C@]4(C)[C@@]3(F)[C@@H](O)C[C@@]21C [Dexamethasone acetate]	1.03 (inactive)
CC(C)NCC(O)COc1ccc(CCOCC2CC2)cc1 (stereo not given) [Betaxolol hydrochloride]	0.988 (inactive)
Cc1cc(C(C)(C)CC(C)(C)C)ccc1OCCOCC[N+](C)(C)Cc1ccccc1 [Methyl benzethonium chloride]	0.994 (inactive)
CCN(CC)CCOC(=O)c1ccc(N)cc1 [Procaine hydrochloride]	1 (inactive)
CC(C)NCC(O)c1ccc(NS(C)(=O)=O)cc1 (stereo not given) [Sotalol hydrochloride]	1 (inactive)
